According to ChEMBL document CHEMBL1961873, “Compounds: GSK PKIS; Assays: Nanosyn kinase panel” (2012):

Assays:
[1] = target: Platelet-derived growth factor receptor beta (Homo sapiens) (UniProt P09619); details: at 1 µM;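 note: each value is a mean percent inhibition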
[2] = target: Tyrosine-protein kinase FRK (Homo sapiens) (UniProt P42685); details: at 0.1 µM
[3] = target: Tyrosine-protein kinase FRK (Homo sapiens) (UniProt P42685); details: at 1 µM
[4] = target: Protein-tyrosine kinase 2-beta (Homo sapiens) (UniProt Q14289); details: at 0.1 µM
[5] = target: Protein-tyrosine kinase 2-beta (Homo sapiens) (UniProt Q14289); details: at 1 µM
[6] = target: Proto-oncogene tyrosine-protein kinase receptor Ret (Homo sapiens) (UniProt P07949); details: at 0.1 µM
[7] = target: Proto-oncogene tyrosine-protein kinase receptor Ret (Homo sapiens) (UniProt P07949); details: at 1 µM
[8] = test system: Proto-oncogene tyrosine-protein kinase receptor Ret (Homo sapiens), P07949 [V804L]; details: at 0.1 µM
[9] = test system: Proto-oncogene tyrosine-protein kinase receptor Ret (Homo sapiens), P07949 [V804L]; details: at 1 µM
[10] = test system: Proto-oncogene tyrosine-protein kinase receptor Ret (Homo sapiens), P07949 [Y791F]; details: at 0.1 µM
[11] = test system: Proto-oncogene tyrosine-protein kinase receptor Ret (Homo sapiens), P07949 [Y791F]; details: at 1 µM
[12] = target: Macrophage-stimulating protein receptor (Homo sapiens) (UniProt Q04912); details: at 0.1 µM
[13] = target: Macrophage-stimulating protein receptor (Homo sapiens) (UniProt Q04912); details: at 1 µM
[14] = target: Proto-oncogene tyrosine-protein kinase ROS (Homo sapiens) (UniProt P08922); details: at 0.1 µM
[15] = target: Proto-oncogene tyrosine-protein kinase ROS (Homo sapiens) (UniProt P08922); details: at 1 µM
[16] = target: Proto-oncogene tyrosine-protein kinase Src (Homo sapiens) (UniProt P12931); details: at 0.1 µM
[17] = target: Proto-oncogene tyrosine-protein kinase Src (Homo sapiens) (UniProt P12931); details: at 1 µM
[18] = target: Tyrosine-protein kinase Srms (Homo sapiens) (UniProt Q9H3Y6); details: at 0.1 µM
[19] = target: Tyrosine-protein kinase Srms (Homo sapiens) (UniProt Q9H3Y6); details: at 1 µM
[20] = target: Tyrosine-protein kinase SYK (Homo sapiens) (UniProt P43405); details: at 0.1 µM;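 note: reported percentages are mean inhibition values for SYK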

Protein-tyrosine kinase 2-beta (Homo sapiens), sequence (Q14289 whole entry, looked up): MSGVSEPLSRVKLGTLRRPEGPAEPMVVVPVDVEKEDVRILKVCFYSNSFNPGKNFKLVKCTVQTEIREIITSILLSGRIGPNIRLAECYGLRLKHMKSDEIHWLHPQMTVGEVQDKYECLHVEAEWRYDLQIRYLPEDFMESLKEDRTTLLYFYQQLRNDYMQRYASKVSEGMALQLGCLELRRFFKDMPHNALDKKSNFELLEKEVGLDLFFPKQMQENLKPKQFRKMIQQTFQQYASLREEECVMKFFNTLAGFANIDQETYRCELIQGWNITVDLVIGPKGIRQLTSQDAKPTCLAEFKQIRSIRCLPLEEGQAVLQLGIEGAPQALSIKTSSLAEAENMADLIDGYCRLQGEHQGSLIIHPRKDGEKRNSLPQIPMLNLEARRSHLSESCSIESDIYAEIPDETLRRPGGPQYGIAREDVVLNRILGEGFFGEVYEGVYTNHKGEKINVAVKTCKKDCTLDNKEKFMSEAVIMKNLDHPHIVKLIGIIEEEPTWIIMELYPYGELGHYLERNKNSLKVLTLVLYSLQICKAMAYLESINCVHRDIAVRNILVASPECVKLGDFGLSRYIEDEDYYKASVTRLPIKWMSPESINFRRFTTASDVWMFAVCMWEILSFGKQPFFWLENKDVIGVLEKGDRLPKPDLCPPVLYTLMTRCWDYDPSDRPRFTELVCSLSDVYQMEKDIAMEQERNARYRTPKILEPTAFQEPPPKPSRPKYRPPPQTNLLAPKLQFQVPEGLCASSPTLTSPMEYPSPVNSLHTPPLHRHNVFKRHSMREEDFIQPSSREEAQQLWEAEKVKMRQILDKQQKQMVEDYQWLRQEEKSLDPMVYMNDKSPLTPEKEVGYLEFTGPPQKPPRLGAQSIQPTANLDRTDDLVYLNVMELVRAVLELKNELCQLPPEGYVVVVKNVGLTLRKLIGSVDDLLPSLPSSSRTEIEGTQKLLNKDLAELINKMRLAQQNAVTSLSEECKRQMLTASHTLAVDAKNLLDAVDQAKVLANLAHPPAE
Tyrosine-protein kinase Srms (Homo sapiens), sequence (Q9H3Y6 whole entry): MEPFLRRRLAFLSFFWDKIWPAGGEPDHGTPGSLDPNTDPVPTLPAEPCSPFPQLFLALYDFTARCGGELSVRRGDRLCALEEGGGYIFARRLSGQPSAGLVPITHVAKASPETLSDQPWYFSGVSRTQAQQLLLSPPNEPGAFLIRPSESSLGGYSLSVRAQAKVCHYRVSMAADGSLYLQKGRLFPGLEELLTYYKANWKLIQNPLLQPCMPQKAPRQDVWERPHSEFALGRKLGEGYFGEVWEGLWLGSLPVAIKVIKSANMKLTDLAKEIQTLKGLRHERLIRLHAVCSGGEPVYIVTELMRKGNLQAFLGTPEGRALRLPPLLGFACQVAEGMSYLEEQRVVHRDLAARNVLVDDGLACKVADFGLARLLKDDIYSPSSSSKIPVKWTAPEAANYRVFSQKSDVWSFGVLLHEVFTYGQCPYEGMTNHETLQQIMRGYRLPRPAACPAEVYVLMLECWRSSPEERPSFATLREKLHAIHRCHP
Tyrosine-protein kinase FRK (Homo sapiens), sequence (P42685 whole entry): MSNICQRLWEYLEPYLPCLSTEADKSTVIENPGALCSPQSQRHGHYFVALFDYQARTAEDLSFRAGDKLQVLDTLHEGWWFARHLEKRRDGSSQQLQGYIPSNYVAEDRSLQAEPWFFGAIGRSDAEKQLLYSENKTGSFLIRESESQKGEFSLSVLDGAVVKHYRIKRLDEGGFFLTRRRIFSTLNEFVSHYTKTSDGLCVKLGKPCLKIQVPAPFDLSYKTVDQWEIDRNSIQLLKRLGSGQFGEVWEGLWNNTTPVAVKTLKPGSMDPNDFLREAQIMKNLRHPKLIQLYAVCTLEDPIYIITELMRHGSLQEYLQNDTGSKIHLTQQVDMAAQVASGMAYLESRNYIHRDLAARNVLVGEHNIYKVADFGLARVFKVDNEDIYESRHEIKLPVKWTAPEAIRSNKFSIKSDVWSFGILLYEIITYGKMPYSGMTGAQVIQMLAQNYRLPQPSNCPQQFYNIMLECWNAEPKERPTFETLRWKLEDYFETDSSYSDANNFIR
Proto-oncogene tyrosine-protein kinase receptor Ret (Homo sapiens), sequence (P07949 whole entry): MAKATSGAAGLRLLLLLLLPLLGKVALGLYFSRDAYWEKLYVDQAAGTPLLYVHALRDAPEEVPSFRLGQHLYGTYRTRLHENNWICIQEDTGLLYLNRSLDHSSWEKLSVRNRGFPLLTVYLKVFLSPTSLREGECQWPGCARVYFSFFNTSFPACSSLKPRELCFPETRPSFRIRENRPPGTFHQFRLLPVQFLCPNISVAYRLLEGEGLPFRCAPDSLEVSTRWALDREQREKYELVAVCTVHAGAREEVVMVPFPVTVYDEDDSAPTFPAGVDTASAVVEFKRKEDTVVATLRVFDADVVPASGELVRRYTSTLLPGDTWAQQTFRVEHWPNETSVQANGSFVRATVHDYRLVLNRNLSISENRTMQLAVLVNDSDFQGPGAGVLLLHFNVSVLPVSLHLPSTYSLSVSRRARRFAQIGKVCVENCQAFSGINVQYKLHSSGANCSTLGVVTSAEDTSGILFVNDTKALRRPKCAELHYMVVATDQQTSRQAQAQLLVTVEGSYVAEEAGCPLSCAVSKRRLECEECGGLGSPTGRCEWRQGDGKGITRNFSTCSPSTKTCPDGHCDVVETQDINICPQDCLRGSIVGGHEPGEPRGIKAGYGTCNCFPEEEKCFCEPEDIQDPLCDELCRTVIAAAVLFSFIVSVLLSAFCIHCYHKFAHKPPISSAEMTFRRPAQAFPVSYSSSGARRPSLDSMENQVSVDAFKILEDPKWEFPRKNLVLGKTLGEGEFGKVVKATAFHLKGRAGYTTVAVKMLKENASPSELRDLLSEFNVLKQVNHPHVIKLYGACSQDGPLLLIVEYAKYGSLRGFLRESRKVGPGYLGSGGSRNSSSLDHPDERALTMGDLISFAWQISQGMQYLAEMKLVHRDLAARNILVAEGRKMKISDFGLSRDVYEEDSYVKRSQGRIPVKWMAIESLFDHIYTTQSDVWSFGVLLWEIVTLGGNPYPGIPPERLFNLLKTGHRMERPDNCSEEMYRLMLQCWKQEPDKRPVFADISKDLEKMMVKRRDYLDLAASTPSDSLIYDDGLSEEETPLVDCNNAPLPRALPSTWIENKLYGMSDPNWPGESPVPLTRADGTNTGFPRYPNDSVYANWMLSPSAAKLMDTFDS
Proto-oncogene tyrosine-protein kinase Src (Homo sapiens), sequence (P12931 2-536 limits assumed): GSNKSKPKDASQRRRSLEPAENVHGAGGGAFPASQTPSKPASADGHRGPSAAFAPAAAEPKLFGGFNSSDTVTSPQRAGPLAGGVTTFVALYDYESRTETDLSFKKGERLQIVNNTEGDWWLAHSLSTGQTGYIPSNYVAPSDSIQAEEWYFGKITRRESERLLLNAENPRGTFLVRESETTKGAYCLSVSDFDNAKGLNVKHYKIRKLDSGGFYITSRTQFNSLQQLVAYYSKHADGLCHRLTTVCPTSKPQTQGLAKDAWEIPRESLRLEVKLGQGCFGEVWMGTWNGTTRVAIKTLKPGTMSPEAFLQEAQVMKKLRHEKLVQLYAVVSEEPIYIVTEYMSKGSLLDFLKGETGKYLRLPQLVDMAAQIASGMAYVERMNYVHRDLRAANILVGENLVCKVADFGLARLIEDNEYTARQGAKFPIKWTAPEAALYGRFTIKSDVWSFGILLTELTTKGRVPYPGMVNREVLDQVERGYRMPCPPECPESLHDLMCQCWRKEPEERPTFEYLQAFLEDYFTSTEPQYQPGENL
Proto-oncogene tyrosine-protein kinase receptor Ret (Homo sapiens), P07949 [V804L], sequence (P07949 whole entry V804L): as the sequence (P07949 whole entry) above, with V804L counted along it
Macrophage-stimulating protein receptor (Homo sapiens), sequence (Q04912 25-304 limits assumed): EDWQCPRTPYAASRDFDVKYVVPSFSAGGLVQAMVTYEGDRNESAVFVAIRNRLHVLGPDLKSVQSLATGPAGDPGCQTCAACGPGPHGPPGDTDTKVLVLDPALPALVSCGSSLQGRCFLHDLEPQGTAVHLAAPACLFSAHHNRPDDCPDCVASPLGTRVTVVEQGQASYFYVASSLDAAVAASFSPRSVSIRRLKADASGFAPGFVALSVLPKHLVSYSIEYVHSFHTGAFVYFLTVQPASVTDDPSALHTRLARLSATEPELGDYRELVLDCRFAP
Macrophage-stimulating protein receptor (Homo sapiens), sequence (Q04912 310-1400 limits assumed): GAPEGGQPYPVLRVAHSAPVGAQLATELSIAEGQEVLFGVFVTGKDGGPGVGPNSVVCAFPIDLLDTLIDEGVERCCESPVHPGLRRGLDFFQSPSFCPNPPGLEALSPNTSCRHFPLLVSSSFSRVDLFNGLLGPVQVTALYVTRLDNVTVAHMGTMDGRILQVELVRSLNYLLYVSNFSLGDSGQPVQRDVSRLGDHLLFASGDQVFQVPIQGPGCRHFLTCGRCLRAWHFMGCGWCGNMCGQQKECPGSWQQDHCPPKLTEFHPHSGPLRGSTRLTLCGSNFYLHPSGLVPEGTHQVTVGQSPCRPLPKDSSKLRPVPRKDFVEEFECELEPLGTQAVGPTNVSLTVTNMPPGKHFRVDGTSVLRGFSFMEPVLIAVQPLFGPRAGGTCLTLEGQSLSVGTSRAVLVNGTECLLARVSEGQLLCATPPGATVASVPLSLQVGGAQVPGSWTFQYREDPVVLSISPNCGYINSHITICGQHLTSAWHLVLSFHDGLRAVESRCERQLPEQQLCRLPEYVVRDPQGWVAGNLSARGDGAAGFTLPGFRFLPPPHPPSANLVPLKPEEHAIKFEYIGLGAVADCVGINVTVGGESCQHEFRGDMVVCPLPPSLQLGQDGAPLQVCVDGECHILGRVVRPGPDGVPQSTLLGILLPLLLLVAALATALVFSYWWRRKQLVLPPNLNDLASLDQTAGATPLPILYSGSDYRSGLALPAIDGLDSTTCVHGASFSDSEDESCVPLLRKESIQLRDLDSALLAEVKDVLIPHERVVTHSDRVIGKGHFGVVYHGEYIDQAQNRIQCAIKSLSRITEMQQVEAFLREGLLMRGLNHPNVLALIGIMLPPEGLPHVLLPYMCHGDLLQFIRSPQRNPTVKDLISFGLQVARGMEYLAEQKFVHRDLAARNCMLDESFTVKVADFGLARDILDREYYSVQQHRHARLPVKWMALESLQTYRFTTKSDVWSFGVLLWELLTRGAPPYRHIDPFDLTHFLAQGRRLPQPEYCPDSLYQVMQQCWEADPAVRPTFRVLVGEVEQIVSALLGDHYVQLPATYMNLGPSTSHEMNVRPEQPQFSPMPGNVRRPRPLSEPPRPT

Compound | inhibition [1] | inhibition [2] | inhibition [3] | inhibition [4] | inhibition [5] | inhibition [6] | inhibition [7] | inhibition [8] | inhibition [9] | inhibition [10] | inhibition [11] | inhibition [12] | inhibition [13] | inhibition [14] | inhibition [15] | inhibition [16] | inhibition [17] | inhibition [18] | inhibition [19] | inhibition [20]
COc1cc(C=NNc2ncnc3c2cnn3-c2ccccc2)ccc1O | 68.9% | 0.86% | 3.44% | 4.69% | 14.2% | 43.5% | 80.6% | 13.6% | 46.3% | 36.3% | 75.1% | 23.7% | 64.5% | 7.09% | 31.2% | 28.6% | 79% | 1.17% | 4.56% | -2.75%
O=C1NC(=O)C(c2cccc(Cl)c2)=C1Nc1ccc(O)c(Cl)c1 | 11.5% | -0.47% | 1.74% | 1% | 9.11% | 3.31% | 7.66% | -0.49% | 0.64% | 2.27% | 2.96% | -9.4% | 6% | 1.16% | 7.24% | 3.33% | 5.62% | -0.46% | -1.95% | 1.76%
Fc1cccc(COc2ccc(Nc3ncnc4cc(-c5ccc[nH]5)sc34)cc2Cl)c1 | 8.52% | 2.14% | 2.25% | 7.86% | 11.5% | 9% | 11.5% | 3.25% | 8.38% | 7.54% | 15.8% | 4.56% | 4.33% | 9.9% | 12.1% | 3.22% | 6.79% | -0.83% | 1.08% | 1.5%
CCn1c(-c2nonc2N)nc2ccncc21 | 5.63% | 0.98% | 0.17% | 3.23% | 7.52% | 2.99% | 5.58% | 4.69% | -1.85% | 1.52% | 1.54% | 0.89% | 0.11% | 2.31% | 2.5% | 8.34% | 4.59% | -0.44% | -0.79% | 0.22%
NS(=O)(=O)c1ccc(N/N=C2\C(=O)Nc3ccc(C(=O)NCCc4c[nH]cn4)cc32)cc1 | 82.7% | 0.73% | 3.44% | 12.8% | 24.2% | 15.3% | 57.8% | 42.6% | 83.5% | 22.8% | 63.7% | 0.68% | 6% | 10.9% | 18.1% | -1.33% | 33% | -0.78% | 1.4% | -4.27%
O=C1NC(=O)C(c2ccccc2Cl)=C1Nc1cccc(O)c1 | 3.43% | 0.88% | 0.39% | 5.7% | 8.51% | 1.55% | 7.91% | 3.61% | 2.98% | 2.99% | 6.27% | 1.7% | 4.87% | 3.13% | 6.28% | 3.41% | 7.83% | -0.89% | -2.12% | 0.85%
CCn1c(-c2nonc2N)nc2cncc(C(=O)N3CCNCC3)c21 | 4.8% | 3.81% | 4.59% | 4.67% | 9.07% | 4.73% | 6.87% | 3.5% | 6.04% | 5.85% | 5.78% | 3.02% | 4.33% | 7.86% | 7.97% | 14.1% | 16.4% | -3.72% | -2.89% | -1.71%
COc1cc(C)c(NC(=O)CN(C)C)cc1Nc1nc(Nc2cccc(F)c2C(N)=O)c2cc[nH]c2n1 | 15% | 0.21% | 1% | 93.1% | 98% | 1.91% | 5.56% | 4.41% | 20.7% | 5.09% | 2.8% | 3.91% | 3.91% | 79.7% | 86% | 11.1% | 6.65% | 1.04% | 1.18% | 0.17%
